Compound activity from PubChem BioAssay.
14-3-3 Bad PPI: disrupts binding of bovine 14-3-3 zeta to phospho-Bad peptide; P63103; TR-FRET 14-3-3zeta/Dy647-pBad peptide displacement, 1 h; inhibition, % at 21.7 µM; actives 0.71% (n = 220,000);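 active = inhibition above about 70%, limit read from the data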
Target sequence (P63103 whole entry, looked up): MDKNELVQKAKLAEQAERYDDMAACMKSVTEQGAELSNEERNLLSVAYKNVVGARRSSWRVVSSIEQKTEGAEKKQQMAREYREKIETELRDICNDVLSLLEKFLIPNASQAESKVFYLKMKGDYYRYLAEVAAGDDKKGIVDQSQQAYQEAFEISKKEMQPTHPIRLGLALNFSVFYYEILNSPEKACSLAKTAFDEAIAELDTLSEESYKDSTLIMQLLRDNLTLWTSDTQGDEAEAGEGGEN
p47phox inh: p47phox (human) inhibition | P14598 | p47phox/p22phox peptide binding, fluorescence polarization, 2 h | inhibition, % at 24.7 µM | actives 0.53% (n = 220,000);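 active = inhibition above about 30%, limit read from the data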
Mcl-1 Bim block: inhibitors of Bim-Mcl-1 interaction, human; actives 0.1% (n = 190,000); Bead-based flow cytometry, Bim peptide-Mcl-1 binding; inhibition, % at 10 µM; AID 1009; Q07820; in the data active = inhibition above about 40%
Mcl1 Bid PPI: Mcl-1/Bid interaction inhibition. Q07820. inhibition, % at 21.7 µM. TR-FRET Mcl-1/Bid-Dy647 peptide binding, 1536-well. actives 0.97% (n = 220,000);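 active = compounds that cut the binding signal by more than half at the single screening dose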;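 note: His-tagged Mcl-1 with europium anti-His antibody binding Bid BH3 peptide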
Mcl1-Noxa inh: Mcl-1/Noxa interaction inhibition; Q07820; TR-FRET Mcl-1/Noxa peptide binding, 2 h; inhibition, % at 21.7 µM; actives 1.5% (n = 220,000);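 active = compounds that cut the protein-peptide binding signal by more than 50% relative to plate controls in a single-dose test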;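 note: His-tagged Mcl-1 with rhodamine Noxa BH3 peptide and terbium anti-His antibody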
Large screens that a line does not name were inactive; ! = not active in a repeat. Most compounds without a hit are left out; they make up all but 3.2% or so of the library.

O=C(N/N=C\c1ccc(F)cc1)c1csnn1	14-3-3 Bad PPI 89.3
Cc1cc(C)c2oc(C(=O)Nc3ccc(S(=O)(=O)N4CCC(C)CC4)cc3)cc(=O)c2c1	none
COc1cc(/C=N/NC(=O)c2ccc(COc3cc(C)ccc3C(C)C)cc2)cc(OC)c1O	Mcl1-Noxa inh 51.1
Cc1ccc(-n2cccc2/C=C2/C(=N)N3C(=NC2=O)SN=C3S(C)(=O)=O)cc1Cl	Mcl1 Bid PPI 96.8, Mcl1-Noxa inh 115.9
CN(C)CCCOC(=O)C1c2ccccc2Oc2ccccc21	none
COC(=O)c1ccccc1C(=O)c1ccc2c(c1)NC(=O)CO2	none
Cc1nc(CSc2n[nH]c(=O)n2-c2ccccc2)cs1	none (no result: Mcl-1 Bim block)
NS(=O)(=O)c1ccc(NC(=O)COC(=O)/C=C/c2ccc([N+](=O)[O-])cc2)cc1	none
Nc1nc2ccc([N+](=O)[O-])c(N)c2s1	Mcl1-Noxa inh 54
Cc1cc(O)c(-c2cc(C(=O)Nc3sc4c(c3C(=O)NCc3ccco3)CCC4)[nH]n2)cc1C	Mcl1-Noxa inh 71 (no result: Mcl-1 Bim block)
CCCN(CCC)CCCNC(=O)CN1C(=O)CSc2ccc(S(=O)(=O)N3CCOCC3)cc21	none
N#CCCn1cc(C(=O)N2CCCCC2)c(-c2ccc([N+](=O)[O-])cc2)n1	none
O=c1c(O)c(-c2ccc(O)cc2O)oc2cc(O)cc(O)c12	Mcl1-Noxa inh 103.3
Oc1cc2ccccc2cc1-c1n[nH]c(=S)o1	Mcl1 Bid PPI 56.8
CCOC(=O)C1CCN(CCC(=O)Nc2ccc(C)c(C)c2)CC1	none
COc1cc(NC(=O)CSc2nc3c(C)ccc(C)c3cc2C)c(C(=O)O)cc1OC	none
CC(C)CC(NC(=O)c1ccc(C#CC(C)(C)O)s1)C(=O)O (centres undefined)	none
CN(c1ccccc1)S(=O)(=O)c1cccc(NC(=O)C2CC(=O)N(Cc3ccccc3)C2)c1 (centres undefined)	p47phox inh active (no result: Mcl-1 Bim block)
O=C(N/N=C/c1ccc(O)cc1)c1cccc(N/N=C/c2ccc(O)cc2)c1	Mcl1-Noxa inh 80 (no result: Mcl-1 Bim block)
O=C1CCCC2=C1C(c1cn(-c3ccccc3)nc1-c1cccs1)c1c([nH]c(=O)[nH]c1=O)N2 (centres undefined)	Mcl1-Noxa inh 62
CCOC(=O)c1ccc(N2C(=O)CC(Nc3ccc(O)cc3)C2=O)cc1 (centres undefined)	p47phox inh 34.7 (no result: Mcl-1 Bim block)
NS(=O)(=O)c1ccc2c(c1)C1C=CCC1C(C1CC=CCC1)N2 (centres undefined)	none
CCCOC(=O)C1=C(C)NC2=C(C(=O)C(C(=O)OC)C(C)C2)C1c1ccc(N(CC)CC)cc1 (centres undefined)	none
c1ccc2oc(-c3csc(N4CCOCC4)n3)cc2c1	none
O=C(CSc1nnc(SCc2ccccc2)s1)N/N=C/C=C\c1ccco1	Mcl1-Noxa inh 53.7
COc1cc(/C=C(\C#N)c2ccccn2)ccc1OCC(=O)Nc1c(Cl)cccc1Cl	none
CNS(=O)(=O)c1cccc(C(=O)NCC2(N3CCOCC3)CCCCC2)c1	none
CCC(=O)Nc1ccc(C(=O)Cn2ncc(Cl)c(Cl)c2=O)cc1	none (no result: Mcl-1 Bim block)
CC12CN3CC(C)(CN(C1)C3c1c[nH]c3ccccc13)C2=O (centres undefined)	none
Cc1ccccc1N(C)S(=O)(=O)c1ccc2[nH]cc(C(=O)NCC3CCCO3)c(=O)c2c1 (centres undefined)	Mcl1 Bid PPI 66
CCCCn1c(NCc2cccs2)nc2ccccc21	Mcl1-Noxa inh 50.5
CCOC(=O)Nc1ccc2c(c1)N(C(=O)OCCN(C)C)c1ccccc1CC2	Mcl1 Bid PPI 76!
COCCCn1c(-c2ccco2)nc2ccccc2c1=O	none
COc1ccccc1NC(=O)c1ccccc1NS(C)(=O)=O	none
CC(=O)N=C1SC2CS(=O)(=O)CC2N1c1ccc(-c2nc3ccc(C)cc3s2)cc1 (centres undefined)	none
Cc1ccc2[nH]c(O)c(N=Nc3nc4ccccc4s3)c2c1	Mcl1 Bid PPI 51, Mcl1-Noxa inh 95 (no result: Mcl-1 Bim block)
Cc1cc(-c2n[nH]c(=S)o2)c(C)n1-c1ccccc1	none
Cc1ccc(NC(=O)CN2C(=O)NC3(CCCc4ccccc43)C2=O)cc1S(=O)(=O)N1CCOCC1 (centres undefined)	p47phox inh 40.0
O=C(NCc1cccs1)C(=O)c1cn(CC(=O)N2CCCC2)c2ccccc12	none
O=C(CCN1CCN(c2ccccc2)CC1)N/N=C/c1ccc(O)c(O)c1O	Mcl1-Noxa inh 77.0
CCOC(=O)COc1cc(-n2c(=S)[nH]c3cc(OC)c(OC)cc3c2=O)c(Cl)cc1Cl	p47phox inh 37
CCCN(CC1CCCO1)C(=O)CCc1nnc(-c2cc(C)on2)o1 (centres undefined)	none
COc1ccc(C(=O)/C=C/c2ccccc2)c(OC)c1	none
CC(=O)NC(=O)Nc1sc(=S)n(C)c1C	Mcl-1 Bim block 41
C/C=C/C=C/C(=O)[C@@H]1[C@@H]([C@]2(C)OC(=O)C(C)=C2O)[C@H]2/C(=C(O)/C=C/C=C/C)C(=O)[C@]1(C)C(=O)C2(C)O (some centres undefined)	none (no result: Mcl-1 Bim block)
